The structures appear in SMILES notation. Screen size: about 370,000 compounds; about 2,100 (0.57%) were called active. The list comes from a sample in which actives are over-represented; it also holds similar structures and randomly drawn compounds. Values without a mark were called inactive.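 How the source made its calls: active means inhibition above mean plus 3 SD of compounds lying within the high and low control bounds (cut at about 19% in these data); inactive means the rest.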

What is called inhibition is the drop in the measured response relative to a control, in per cent.

Group 3 secretory phospholipase A2 (Homo sapiens), sequence (Q9NZ20 whole entry, looked up): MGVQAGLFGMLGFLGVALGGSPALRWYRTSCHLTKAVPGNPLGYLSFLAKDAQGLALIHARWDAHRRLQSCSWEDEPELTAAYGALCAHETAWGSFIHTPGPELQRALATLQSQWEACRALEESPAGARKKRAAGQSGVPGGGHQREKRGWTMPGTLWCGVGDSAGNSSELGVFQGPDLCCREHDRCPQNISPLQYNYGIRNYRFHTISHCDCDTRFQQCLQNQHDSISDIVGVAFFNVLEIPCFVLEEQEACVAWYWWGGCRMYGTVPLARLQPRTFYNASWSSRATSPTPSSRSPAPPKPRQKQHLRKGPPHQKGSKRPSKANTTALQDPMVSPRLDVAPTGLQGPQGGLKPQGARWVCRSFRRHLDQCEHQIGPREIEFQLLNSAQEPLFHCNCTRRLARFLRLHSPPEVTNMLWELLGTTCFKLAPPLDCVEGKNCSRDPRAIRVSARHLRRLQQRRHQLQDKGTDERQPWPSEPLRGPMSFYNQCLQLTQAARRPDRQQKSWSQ

This test has as its target Group 3 secretory phospholipase A2 (Homo sapiens) (UniProt Q9NZ20). Briefly: HGIII-sPLA2 enzyme inhibition – biochemical, QFRET, BODIPY PC-A2 liposome substrate, primary screen (AID 743126).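 Further: 0% = median of test compound wells and 100% = no enzyme DMSO wells.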 To be noted: QFRET BODIPY PC-A2 liposome hydrolysis, fluorescence; at 12.2 µM; hits give high values.
`CCCCCOC(=O)c1ccc(N2C(=O)C3C4C=CC(C4)C3C2=O)cc1` (stereo unspecified): the inhibition is -15.1%.
Take `O=C(Nc1cc(F)cc(F)c1)OC1CCC12CCC(c1ccccc1)CC2` (stereo unspecified): the inhibition is -7.77%.
For the compound `COc1cccc(CNC(=O)C2CCN(S(=O)(=O)c3cccc4cccnc34)CC2)c1`, the inhibition is -1%.
Regarding `CCc1cccc(CC)c1NC(=S)NCc1ccc2[nH]c(C)cc2c1`, the inhibition is 20.3% (active).
For `O=C1CC[C@@]23CCCN2C(=O)CCC[C@H]3[C@H]1Cc1ccccc1` the value was 3.91%; for `O=C(CSc1nc2ccccc2n1Cc1ccccc1Cl)N/N=C\c1c[nH]c2ccccc12`, -20.9%; for `O=[N+]([O-])c1cc([N+](=O)[O-])c2cccnc2c1O`, 2.18%.
The figure for `O=C(NN1C(=O)C2C3C=CC(C3)C2C1=O)c1ccco1` (stereo unspecified) is 22.3% (active).
For `Cc1ccc(-c2nc(C3CCCN(S(=O)(=O)c4ccc(Br)s4)C3)no2)cc1` (stereo unspecified) the value was 7.46%; for `O=C(OC12CCCN(C1)/C(=C/c1ccccc1)C2)c1ccco1` (stereo unspecified), 4.15%.
For the compound `C=CCN1[C@H](CC(C)C)COc2cccc(N3CCCC3)c2S1(=O)=O`, the inhibition is 10%.
For `CC(C)(c1ccccc1)c1ccc(OCCN)cc1` the value was 23.6% (active); for `O=S1(=O)c2c(cccc2N2CCSCC2)Oc2ccccc2CN1Cc1cn(Cc2ccc(F)cc2)nn1`, 2.55%.
The figure for `COC(=O)C1CN(CC(C)C)CCS(=O)(=O)N1Cc1ccc(F)cc1` (stereo unspecified) is 5.81%.
The figure for `COc1ccc(C2CC=C(C(=O)O)C(c3ccccc3F)N2S(=O)(=O)c2ccc(C)cc2)cc1OC` (stereo unspecified) is -7.23%.
For `CCOc1ccc2[nH]c(=O)c(CN(CCCO)C(C)=O)cc2c1`, the inhibition is -0.39%.
With `O=C(CSc1nc2ccccc2s1)NN=Cc1ccc(O)cc1O`, the inhibition is -23%.
The figure for `CCOc1ccc(/C=N\NC(=O)c2c(C)nc3cc(C)ccn23)cc1` is 1.86%; for `CCOCC(=O)NCc1ccc2c(c1)cc(C)n2C` it is 12.3%.
The figure for `Cc1cc(-c2n[nH]c(=S)n2-c2ccc(C)c(C)c2)no1` is 20.5% (active); for `CC(=O)C1(C(=O)Nc2nccs2)CC(c2ccccc2C(F)(F)F)=NO1` (stereo unspecified) it is -9.84%; for `Clc1ccc(-n2c(COc3ccccc3)nnc2SCc2nc3ccccc3[nH]2)cc1` it is -11.3%.
The figure for `CCCC1CCC2(CCCN2CCOC(=O)NCc2ccccc2)CC1` (stereo unspecified) is 0.68%; for `COC(=O)C[C@H]1CC[C@H]2[C@H](COc3ccc(NC(=O)C4CC4)cc3C(=O)N2C)O1` it is -1.19%.
With `O=C(CNC(=O)c1ccccc1)OC(C(=O)Nc1cc([N+](=O)[O-])ccc1F)c1ccccc1` (stereo unspecified), the inhibition is 10.8%.
The figure for `Cc1ccc2sc(NNC(=O)c3ccc4c(c3)OCCO4)nc2c1C` is 39.7% (active).
For `O=C(NCCc1c[nH]c2ccccc12)OCc1cn(-c2c(F)cccc2F)nn1` the value was -62.2%; for `CCn1c2ccccc2c2cc(NC(=O)CSc3nnc(-c4ccccc4)n3-c3ccc(C)cc3)ccc21`, -1.34%; for `O=C(CNS(=O)(=O)c1ccccc1F)N1CCN(c2ccccn2)CC1`, 5.26%.
Consider `CC1Oc2ccccc2N(Cc2cccnc2)C1=O` (stereo unspecified), for which the inhibition is 7.65%.
For `CN(CC(=O)Nc1ccccc1[N+](=O)[O-])Cc1ccc(Br)cc1` the value was -9.41%; for `CCOC(=O)NC(=O)/C(C#N)=C\c1ccccc1`, 22.2% (active).
For `CCOC(=O)c1cccc(NC(=O)CN(C)S(=O)(=O)c2ccc(-c3cocn3)s2)c1`, the inhibition is -2.93%.
For `C=C(C)C#CC(Cc1ccccc1)N(CC1CC1)/C(N)=N/C(=O)OCc1ccccc1` (stereo unspecified) the value was 7.88%; for `CC(=O)NC(c1cccs1)c1cc(Br)c2cccnc2c1O` (stereo unspecified), 22% (active); for `CCOC(=O)NN1C(=O)c2ccccc2NC1c1cccc(O)c1` (stereo unspecified), -3.61%.
The figure for `CCCOc1ccc(Oc2c(Cl)cnn(Cc3cccc4ccccc34)c2=O)cc1` is 3.84%; for `O=C(NNc1nc(N2CCCC2)nc(N2CCCC2)n1)c1ccccc1` it is -2.93%; for `CCCCn1c(N)c(N(CCOC)C(=O)CSCC(=O)Nc2cccc(C)c2)c(=O)[nH]c1=O` it is 0.3%.
Regarding `COC[C@@H]1CCCN1c1ccc2c(c1)O[C@H](C)CCN(C1CC1)S2(=O)=O`, the inhibition is -5.4%.
For `C/C(Cc1ccccc1)=N\NC(=O)CNC(=O)c1ccc2c(c1)OCCO2`, the inhibition was -4.8%.
The figure for `CC(C)OC(=O)c1ccc(NCc2cc(O)ccc2O)cc1Cl` is 32.5% (active); for `CCOC(=O)C1=C(C)NC2=C(C(=O)CC(C)(C)C2)C1c1ccc2c(c1)OCO2` (stereo unspecified) it is 14.4%.
`C=CCN1C(=O)[C@@H](CC(=O)NCCCCc2ccccc2)[C@]2(C(=O)OCC)CCCCC/C=C/12`: the inhibition is -9.75%.
The figure for `C=CCNc1scc(-c2ccccc2)[n+]1CC=C` is 20.2% (active); for `CC(C)C(C#CC1CC1)N(Cc1ccc2c(c1)OCO2)C(N)=NC(=O)/C=C/c1cccc(C(F)(F)F)c1` (stereo unspecified) it is 3.76%.
Consider `Cc1c(C(C)c2ccccc2O)[nH]c2ccccc12` (stereo unspecified), for which the inhibition is -10.4%.
The figure for `C#CCNC(=O)C[C@H]1C[C@@]2(C(=O)OC)C(=C[C@H](C(C)C)O[C@@H]2C2CC2)N(Cc2ccco2)C1=O` is 3.7%; for `COc1ccc(Cl)cc1C(=O)NNC(=S)NC1CCCC1` it is 26.5% (active); for `CCn1c(-c2ccncc2)n[nH]c1=S` it is 3.35%.
For the compound `CCOC(=O)C1(Cc2cccc(OC)c2)CCCN(C(=O)CCSC)C1` (stereo unspecified), the inhibition was 19.5% (active).
Consider `O=C(NNC(=O)C1C2CCC(C2)C1C(=O)O)c1ccc(Cl)cc1` (stereo unspecified), for which the inhibition is 4.75%.
The figure for `CCN(CC)S(=O)(=O)c1cc(C(=O)Nc2ccccn2)ccc1C` is -0.99%.
`Cc1ccccc1NC(=O)Cn1nnc(-c2ccccc2F)n1`: the inhibition was -6.88%.
On to `Cc1nnc(SCCCn2c(N3CCCCC3)nc3c2c(=O)[nH]c(=O)n3C)s1`, for which the inhibition was -3.33%.
For `Cc1c[nH]c2cccc(-c3ccc(Cl)cc3)c12` the value was -16.5%.
For `O=C(NCc1cccs1)C1CCCN(S(=O)(=O)c2ccc([N+](=O)[O-])cc2)C1` (stereo unspecified) the value was 2.84%; for `C/C(=N/NC(=O)c1cc(Cl)ccc1O)C12CC3CC(CC(C3)C1)C2`, 22.8% (active); for `COc1ccc(C(=O)NNc2cc(C)nc(NNC(=O)c3ccc(OC)cc3)n2)cc1`, -3.83%.
With `COc1ccc(S[C@]2(C(=O)N(C)C)CC(=O)N(c3ccc(OC)cc3)[C@@H]2c2ccc(OC)cc2)cc1`, the inhibition was -13.3%.
For `CCN(CC(=O)NC1CCS(=O)(=O)C1)S(=O)(=O)c1ccccc1` (stereo unspecified) the value was 22.4% (active).

(Values after PubChem BioAssay AID743126 (The Scripps Research Institute Molecular Screening Center, 2013).)
